# PubChem BioAssay AID463173 (ICCB-Longwood Screening Facility, Harvard Medical School, 2010)
# In all, about 52,000 compounds went through this assay and about 1,700 (3.3%) were called active. Shown is part of a subset that was picked to be rich in actives. A number with no mark means an inactive call. Cut-off read from the data, not from the text of the source: active = survival mostly below about 52% (no sharp cut-off); inactive = mostly above about 56%.
# Test system: Wild type
# Test: growth inhibition of S. aureus wild type versus tarO mutant, primary screen, teichoic acid synthesis inhibitors, RN4220, OD600 (AID 463173)
# Conditions: S. aureus RN4220 wild type/DeltatarO growth, OD600, 18 h, stronger effect = lower value, screened at 18.75 µg/mL (by protocol)
row,SMILES,survival
1,COc1ccc2c(C)cc(SCC(=O)Nc3nsc(-c4ccc(C(C)(C)C)cc4)n3)nc2c1,5% (active)
2,COc1cc(Cl)c(C)cc1Nc1nc2ccccc2n2cnnc12,127%
3,CC(C)(C)c1ccc(C(=O)N2CCCC(c3nc4c(nnn4Cc4cccc(F)c4)c(=O)[nH]3)C2)cc1 (configuration not stated),17%
4,COc1ccc2nc(N(Cc3cccnc3)C(=O)c3ccco3)sc2c1,70%
5,COc1ccccc1-c1cc2nc(C)c(CCC(=O)NCc3cccc(Cl)c3)c(C)n2n1,112%
6,CCc1ccc(C2C(C(=O)Nc3ccccc3OC)=C(C)Nc3c(C(=O)Nc4ccc(C)cc4)cnn32)cc1 (configuration not stated),74%
7,CCOc1ccc(NC(=O)CSc2nc3ccccc3nc2N2CCOCC2)cc1,112%
8,COc1cc2c(-c3ccccc3O)nc3c(c(C)nn3-c3ccccc3)c2cc1OC,63%
9,COCCNC(=O)c1sc2ncccc2c1-n1c(C)ccc1C,88%
10,Cc1cccc(OC(=O)c2cc(-c3ccc4c(c3)OCCO4)on2)c1C,-6% (active)
11,Cc1c(CCC(=O)N2CCCCC2)c(=O)oc2cc3occ(C(C)(C)C)c3cc12,74%
12,O=C(Nc1ccc2nc(SCCOc3ccccc3Cl)sc2c1)c1cccs1,72%
13,Cc1ccc(CN2CCC(CNC(=O)Nc3ccc(C)c(C)c3)C2)cc1 (configuration not stated),94%
14,COC(=O)c1cc2occc2n1Cc1cccc(C)c1,-1% (active)
15,C=CCN1C=C/C(=C\C=C(C#N)C#N)c2ccccc21,102%
16,CCOc1ccc(NC(=O)c2ccc(-c3nc(COc4ccccc4)c(C)o3)cc2)cc1,89%
17,Cc1ccc(CNC(=O)c2cc3c(=O)oc4ccc(C)cc4c3s2)cc1,88%
18,O=C(COCc1cc(-c2ccc(F)cc2)on1)Nc1cccc(C(F)(F)F)c1,77%
19,COC(=O)c1cc2oc3ccccc3c2n1Cc1ccc(C)cc1,82%
20,COc1ccccc1N1CCN(C(=O)CCn2cnc3onc(-c4ccc(F)cc4)c3c2=O)CC1,87%
21,Cc1ccc(C)c(NC(=O)Cn2c(=O)n(Cc3ccco3)c(=O)c3oc4ccccc4c32)c1,87%
22,COc1cccc(OC)c1C(=O)Nc1cccc(-c2cn3ccsc3n2)c1,72%
23,O=C(NCc1ccccc1)c1nc(S(=O)(=O)Cc2ccc(F)cc2)ncc1Cl,-5% (active)
24,CCOc1cccc2cc(-c3cn4c(n3)sc3cc(C)ccc34)c(=O)oc12,-6% (active)
25,COCCCNC(=O)c1cc2cc(S(=O)(=O)N3CCCCC3)ccc2n1C,73%
26,O=C(NCCCc1ccccc1)c1nn(-c2ccccc2F)nc1CO,89%

row,SMILES,survival
1,Cc1ccc(N2CC(NC(=O)/C=C\c3ccc4c(c3)OCO4)CC2=O)cc1C (configuration not stated),130%
2,O=C(Cn1c(=O)oc2ccccc21)NCc1cccc(Cl)c1,78%
3,CC(=O)c1cccc(NC(=O)CN2C(=O)CCc3cc(S(=O)(=O)N4CCCCC4)ccc32)c1,82%
4,Cc1ccc(O)c(C2=Nc3ccccc3N=C(c3cccc(F)c3)C2)c1,139%
5,Cc1ccc(NC(=O)N2CC3CCCN3c3ccccc32)c(C)c1 (configuration not stated),117%
6,Cc1cc2c(cc1S(=O)(=O)NCc1ccc(F)cc1)n(C)c(=O)c(=O)n2C,85%
7,COc1ccc(NC(=O)c2noc3c2CCCC3)cc1Cl,82%
8,COc1cc2ccccc2cc1C(=O)Nc1cccc(-c2nc3cc(C)c(C)cc3o2)c1,58%
9,CCN1CCN(c2ncc3c(n2)CCN(Cc2cc(Br)cs2)C3)CC1,1% (active)
10,O=C(CN1C(=O)CSC1=O)N1CCCCC1,97%
11,Cc1ccc(-c2nnn(CC(=O)N(CC(=O)NCCC(C)C)c3ccc(F)cc3)n2)cc1,84%
12,O=C1c2[nH]nc(-c3ccccc3O)c2C(c2ccc(Cl)cc2)N1Cc1ccco1 (configuration not stated),-1% (active)
13,COc1ccccc1CNC(=O)CN1C(=O)CSc2ccc(S(=O)(=O)N3CCCCC3)cc21,83%
14,CCCN1CCc2nc(SCC(=O)Nc3ccc(C)c(Cl)c3)[nH]c(=O)c2C1,99%
15,FC(F)(F)c1cccc(Nc2c3c(nc4ccc(Cl)cc24)CCC3)c1,5% (active)
16,COc1ccc(C2=NS(=O)(=O)N(C)C(C(=O)NCc3ccccc3)=C2)cc1OC,102%
17,COc1ccc(-c2nnc(SCC(=O)Nc3cccc(C(F)(F)F)c3)nc2-c2ccc(OC)cc2)cc1,79%
18,CCCN1C(C(=O)c2ccccc2)=C(OC(=O)C(C)(C)C)c2ccccc2S1(=O)=O,86%
19,COCCN(Cc1cc2ccc(C)c(C)c2nc1Cl)C(=O)N1CCOCC1,104%
20,O=C(Nc1cc(-c2nc3ccccc3o2)ccc1Cl)c1cccc2c(Cl)cccc12,64%
21,CCOC(=O)c1cnc2c(ccc3ccccc32)c1Nc1ccc(N(C)C)cc1,0% (active)
22,Cc1ccc2c(CC(=O)Nc3cccc(C(F)(F)F)c3)coc2c1,8% (active)
23,CCOC(=O)c1ccc(N2C(=O)c3n[nH]c(-c4ccco4)c3C2c2ccc(C)cc2)cc1 (configuration not stated),32%
24,Cc1ccc(NC(=O)Nc2nc3c(s2)CCCCCC3)cc1C,69%
25,C=CCn1c2ccccc2c2ccccc21,80%
26,CCn1c2c(c(=O)n3ncc(C(=O)Nc4ccc(C(=O)OC)cc4)c13)CN(Cc1ccc(OC)cc1)CC2,55%
